Shn3 inh set2 – reduction of Shn3 3'UTR firefly luciferase signal, primary screen, Schnurri-3 inhibitor project, cell-based, Clone20 osteoblasts, set 2; Clone20 osteoblast Shn3 3'UTR firefly luciferase, 24 h; inhibition, % at 12.5 µM; 360,000 compounds, 0.52% hits;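 active = mean inhibition of at least 75% with every replicate also reaching 75%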;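 also: 0% = median of neutral control wells and 100% = pilot-screen positive control compound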
HIF-2a block – HIF-2a reporter inhibitors, primary screen, luminescence, 786-0 RCC cells | 786-0 RCC cells HIF-2a reporter, luciferase luminescence, overnight | inhibition, % at 18.8 µM | 360,000 compounds, 0.72% hits;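 active = inhibition of the luminescence signal of 40% or more relative to plate controls, in a single-dose primary screen at 18.75 µM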
TWEAK Fn14 block – inhibitors of TWEAK-Fn14 signaling, primary screen, luciferase reporter cells, uHTS; TWEAK-stimulated Fn14 reporter cells, luciferase luminescence, 8 h; inhibition, % at 10 µM; 360,000 compounds, 2% hits; in the data active = inhibition above about 50%
TROY NFkB inh – inhibitors of TROY-driven NF-kB signaling, primary screen, Q293 LMP1-TROYcd cells, NF-kB luciferase, uHTS; Q293 LMP1-TROYcd NF-kB luciferase reporter, 4 h; inhibition, % at 10 µM; 360,000 compounds, 0.98% hits;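 active = compounds whose plate-normalised and pattern-corrected inhibition of the luciferase reporter signal at the single screening dose is 50% or more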
LMP1 NFkB inh – EBV LMP1-driven NF-kappaB luciferase reporter inhibitors, primary screen, cell-based, luminescence, single point; LMP1-induced NF-kappaB luciferase reporter cells; inhibition, % at 12.5 µM; 350,000 compounds, 0.69% hits; AID 504558, 2011; in the data active = inhibition above about 41%;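 also: 0% = neutral control wells and 100% = reference inhibitor control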
MITF TRPM1 inh – inhibitors of MITF-dependent TRPM1 promoter reporter, primary screen, cell-based, SK-MEL-5, single point, luciferase. SK-MEL-5 TRPM1 promoter luciferase, 24 h. inhibition, % at 12.5 µM. 330,000 compounds, 0.83% hits. AID 488899, 2010;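 active = mean inhibition across replicates of 60% or more, whatever share of single replicates reaches that level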
* = called active by the depositor; ? = inconclusive; · = not tested or not shown. Sampled rows, rich in hits. Any-hit rate of the full collection: about 3.4%.

SMILES	Shn3 inh set2	HIF-2a block	TWEAK Fn14 block	TROY NFkB inh	LMP1 NFkB inh	MITF TRPM1 inh
CC[n+]1c(C)sc2c(C)cc(C)cc21	5.5	10.2	-2.8	-10.1	-0.5	8.1
CC1CC(C)C[N+](=C2C=C(N3CCCC3)CC(C)(C)C2)C1 (stereo not drawn)	88.6*	4.0	49.7	19.1	41.6*	69.7*
CCOC(=O)C1(C)CCN1C(=O)c1ccc(OC)c(C(F)(F)F)c1 (stereo not drawn)	4.8	10.9	-12.7	-0.1	·	·
CC(=O)Nc1ccccc1C(=O)C(=O)Nc1cccc(C(=O)N2CC(C)CC(C)C2)c1 (stereo not drawn)	15.4	-2.5	77.6*	14.2	-3.8	7.5
CCON1C(=O)C2(CCCCC2)C(=O)C12C=CCCC2 (stereo not drawn)	-15.1	1.1	8.9	-3.6	85.5*	1.1
Cc1cc(CNC(=O)c2cccc(OC3CCN(S(=O)(=O)N(C)C)CC3)c2)on1	-46.3	-180.2	-20.0	-21.9	-12.0	-37.7
CCn1c2ccccc2c2cc(/C=N/n3cn[nH]c3=S)ccc21	4.3	9.6	4.8	31.9	80.2*	-6.6
COc1ccc(C(NC(=O)c2cc(OC)ccc2OC)c2ccccc2)cc1 (stereo not drawn)	16.0	14.0	45.7	8.0	-3.5	4.5
CCOc1ccc(N(CC(=O)NC2CCCCC2)S(=O)(=O)c2ccccc2)cc1	17.9	13.3	1.2	-3.6	2.1	-8.5
CC(=C/C(=O)O)/C(=C/c1ccccc1)C(=O)O	-22.4	13.6	-5.5	4.7	-0.9	-12.1
CCOC(=O)C1=CN(Cc2ccco2)S(=O)(=O)N(CC)C1c1ccc(F)c(Cl)c1 (stereo not drawn)	12.1	12.0	3.2	-5.1	0.4	-1.6
COC(=O)CCC(=O)OC1(C)C(=O)C=C2C=C(C3CC3)N(CC3CC3)C=C2C1=O (stereo not drawn)	-13.5	4.5	-5.9	16.3	50.2*	11.6
CCOC(=O)C1=C(CNCc2ccccc2Cl)NC(=O)NC1c1ccc2c(c1)OCO2 (stereo not drawn)	18.7	16.5	79.8*	·	-8.6	-0.9
CCc1nnc(NS(=O)(=O)c2ccc(N/C=C\C(=O)c3ccc(F)cc3)cc2)s1	-7.4	9.8	40.2	72.5*	-2.6	-11.0
CCCCn1c(SCC(=O)NC2CCCC2)nnc1-c1ccco1	1.9	8.2	22.6	3.8	1.8	-4.0
COc1ccc(-c2csc(N3C(=O)CNC3=S)n2)cc1	-47.2	-119.9	60.6*	21.0	-3.9	2.2
CC1(C)CC(=O)C2=C(C1)Oc1nc3ccccc3cc1C2C(C#N)C#N (stereo not drawn)	-16.4	7.5	68.6*	12.4	6.1	80.5*
Cc1noc(C)c1NC(=O)N(C)C[C@H]1OCc2cn(nn2)CCCC(=O)N([C@@H](C)CO)C[C@@H]1C	-14.1	5.3	-14.7	-9.6	-11.3	·
CN(C(=O)COc1ccccc1C(=O)NCCOc1ccccc1)c1ccccc1	93.7*	-10.4	87.7*	61.6*	13.3	27.5
Cc1ccccc1C(=O)N1CCN(c2ccc(NC(=O)c3cccnc3)cc2)CC1	7.3	17.9	-37.1	9.7	33.7	-1.4
O=C(NC(Nc1ncc(S(=O)(=O)c2ccc([N+](=O)[O-])cc2)s1)(C(F)(F)F)C(F)(F)F)c1ccc(Cl)cc1	23.2	-2.9	46.9	53.0*	24.5	17.6
O=S(=O)(O)c1cc(O)c2ccc(Nc3ccccc3)cc2c1	-4.1	9.9	31.8	36.6	-6.1	8.4
O=C(CSc1nnc(NC2CC2)s1)c1ccc[nH]1	-74.2	-128.7	12.0	-20.3	8.4	-47.1
ON=C1c2ccccc2-c2cc(Br)ccc21	-4.2	-52.6	71.4*	44.1	8.3	-6.3
Cc1cccc(-n2ncc3c(N4CCCC4)ncnc32)c1	11.2	-148.2	57.2*	21.8	7.3	-47.5
SMILES	Shn3 inh set2	HIF-2a block	TWEAK Fn14 block	TROY NFkB inh	LMP1 NFkB inh	MITF TRPM1 inh
CCN(c1cccc(C)c1)S(=O)(=O)c1ccc2c(c1)CCCN2C(C)=O	-4.3	6.0	13.6	5.6	7.8	5.1
CC(Sc1nnc(Nc2ccccc2F)s1)C(=O)NC1CC1 (stereo not drawn)	-11.2	-72.3	-12.2	-17.9	31.0	-23.8
C[C@@H]1CN([C@@H](C)CO)C(=O)CCCn2nncc2CO[C@@H]1CN(C)S(=O)(=O)c1ccc2ccccc2c1	-6.8	4.7	-5.7	-4.1	-0.4	·
OCCC1CN(Cc2cc(F)ccc2-n2cccn2)CCN1C1CCCC1 (stereo not drawn)	-5.4	-0.1	91.2*	8.3	3.9	13.9
C=CCn1c(SCC(=O)Nc2sccc2C(N)=O)nc2sc(CC)cc2c1=O	75.9	-3.3	72.1*	48.0	13.3	33.5
Cc1ccc(Nc2nc3c(c(=O)[nH]2)CCCC3)cc1	-31.3	-258.9	-23.3	-32.6	-8.7	-34.3
CN(C)c1ccc(C=Nc2ccc(N(C)C)cc2)cc1	12.0	-59.6	-2.3	-35.2	-20.2	-50.2
O=C(O)c1cc(-c2ccc3c(c2)OCCO3)n[nH]1	5.7	19.8	-3.1	4.2	10.2	14.0
Cc1cccc(S(=O)(=O)N2CCCc3ccccc32)c1	6.9	-33.6	6.9	-1.9	48.0*	5.2
CCOc1cc(C(=O)OC(C)C(=O)Nc2ncc(Cl)cc2Cl)ccc1OCC(=O)N1CCOCC1 (stereo not drawn)	0.3	19.9	-14.7	-3.0	60.8*	2.4
O=C(O)CCc1ccc(-c2cccs2)n1NC(=O)c1ccco1	-4.7	6.7	104.5*	5.3	-2.6	2.2
Cc1cccc(-c2noc(-c3ccc4c(c3)OCO4)n2)c1	-4.7	-98.3	56.7*	42.1	-38.6	-19.0
CN[C@@H]1CC[C@H](c2ccc(Cl)c(Cl)c2)c2ccccc21	19.3	-8.1	-0.4	·	-0.1	0.9
CCn1c(CNC(=O)C2CCCCC2)cc2cc(C)ccc21	-9.1	15.2	53.6*	14.3	2.8	12.4
CC(=O)c1c(N2CCCC2)[nH]c(-c2ccccc2)nc1=S	-8.1	-10.6	0.1	2.7	8.3	-19.2
Cn1c(=O)c2ncn(CC(=O)NCCOc3ccccc3)c2n(C)c1=O	-9.2	-13.1	-9.1	5.8	-1.9	8.8
Cc1[nH]c2ccccc2c1C(=O)CCl	28.3	19.4	57.8*	-0.5	-2.9	?
Cc1cc(C)n(/N=C/c2ccccc2O)c(=O)c1	5.0	6.5	-1.3	-20.2	-3.9	-10.0
C=CCC[C@H](Cc1ccc(F)cc1)C(=O)OC[C@H](Cc1c[nH]c2ccccc12)NC(=O)[C@@H](CC=C)CC(=O)N[C@@H](CO)Cc1ccccc1	71.5	-2.1	-14.1	16.5	-2.6	75.0*
CCc1ccc(NC(=O)c2cnn(-c3ccccc3)c2C)cc1	-5.2	-165.9	38.1	9.4	-20.1	-43.8
CC1CC(=O)c2c(cc3c(-c4c(O)cc(O)c5c(O)c6c(cc45)OC(C)CC6=O)c(O)cc(O)c3c2O)O1 (stereo not drawn)	75.8	91.0*	77.6*	1.4	27.2	78.8*
COc1ccc(S(=O)(=O)N2CCCCC2)cc1NC(=O)c1c(F)cccc1Cl	-3.9	-3.7	-7.1	-12.4	-5.9	3.0
